From PubChem BioAssay (EPA / NIEHS)
Inconclusive results are not listed. Active and inactive are the calls of the source. How the source made its calls: active means hit-call score of the fitted dose curve at least 0.9, where 1 is the maximum; inconclusive means response in the unintended direction; inactive means score below 0.9.

Molecular target: Cytochrome P450 2C19 (Homo sapiens) (UniProt P33261)
Test: NVS_ADME_hCYP2C19: NovaScreen (NVS) CYP450-related Enzyme Activity (ADME) Assay for human CYP2C19 (AID 2283113);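 further: potency for inhibition seen as loss of fluorescent signal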
Method in brief: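 Chemicals first screened in duplicate at 10 uM against recombinant human enzyme produced in insect cells; confirmed actives then run as concentration series. Fluorogenic substrate turnover read by fluorescence after 1 h, normalised to acetonitrile.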

SMILES | AC50
COc1ccc2nc(N)sc2c1 | 319 nM (active)
CCCCC/C=C\C/C=C\CCCCCCCC(=O)OC | 6470 nM (active)
C/C=C\C/C=C/CCCCCCCCOC(C)=O | 65 nM (active)
CC(C)(c1cc(Br)c(OCCO)c(Br)c1)c1cc(Br)c(OCCO)c(Br)c1 | 1800 nM (active)
CCCCCCCCCCCCCCCC[N+](C)(C)CC | 2310 nM (active)
C#CC1(O)CC[C@H]2[C@@H]3CCC4=CCCC[C@@H]4[C@H]3CC[C@@]21C (stereo partly specified) | 32 nM (active)

Molecular target: human Caspase 5 (CASP5), CASP5 (gene 838) (UniProt P51878)
Sequence (P51878 whole entry, looked up): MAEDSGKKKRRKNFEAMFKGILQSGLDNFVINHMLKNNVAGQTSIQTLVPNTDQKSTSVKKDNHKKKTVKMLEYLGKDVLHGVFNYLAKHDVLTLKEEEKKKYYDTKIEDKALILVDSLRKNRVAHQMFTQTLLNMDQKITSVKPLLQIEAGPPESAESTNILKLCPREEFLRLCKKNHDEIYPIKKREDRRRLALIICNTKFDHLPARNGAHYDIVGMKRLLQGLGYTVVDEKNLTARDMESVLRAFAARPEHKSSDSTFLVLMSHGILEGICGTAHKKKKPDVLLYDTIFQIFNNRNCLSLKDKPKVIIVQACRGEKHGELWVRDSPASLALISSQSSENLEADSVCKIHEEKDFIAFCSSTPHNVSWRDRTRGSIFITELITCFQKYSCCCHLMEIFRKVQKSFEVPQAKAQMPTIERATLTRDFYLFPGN
Test: NVS_ENZ_hCASP5: NovaScreen (NVS) Enzymatic Assay for human Caspase 5 (CASP5) (AID 2283137)
Method in brief: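 Cell-free protease assay with bacterially expressed CASP5 and a fluorescent substrate, measured at 2 h. Values fitted relative to DMSO as baseline, from concentration-response series topping at 50 uM.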

SMILES | AC50 | outcome
c1ccc2c(c1)ccc1cc3c(ccc4ccccc43)cc12 | 5.15 µM (active) | 
CCCCC/C=C\C/C=C\CCCCCCCC(=O)OC | 6.61 µM (active) | 
C=CCOCC(O)CCl (stereo unspecified) |  | inactive
O=Nc1ccc(O)cc1 | 13.5 µM (active) | 
N#[N+]c1ccc2c(S(=O)(=O)[O-])cccc2c1O | 9.03 µM (active) | 
